ST2 IL33 inh: inhibitors of human ST2 (IL1RL1) binding to IL-33 | Q01638 | AlphaLISA ST2-Fc/biotin-IL-33 interaction, 1 h | inhibition, % for hits at 17 µM | 2.3% of 78,000 active; in the data active = inhibition above about 30%
Target sequence (Q01638 whole entry, looked up): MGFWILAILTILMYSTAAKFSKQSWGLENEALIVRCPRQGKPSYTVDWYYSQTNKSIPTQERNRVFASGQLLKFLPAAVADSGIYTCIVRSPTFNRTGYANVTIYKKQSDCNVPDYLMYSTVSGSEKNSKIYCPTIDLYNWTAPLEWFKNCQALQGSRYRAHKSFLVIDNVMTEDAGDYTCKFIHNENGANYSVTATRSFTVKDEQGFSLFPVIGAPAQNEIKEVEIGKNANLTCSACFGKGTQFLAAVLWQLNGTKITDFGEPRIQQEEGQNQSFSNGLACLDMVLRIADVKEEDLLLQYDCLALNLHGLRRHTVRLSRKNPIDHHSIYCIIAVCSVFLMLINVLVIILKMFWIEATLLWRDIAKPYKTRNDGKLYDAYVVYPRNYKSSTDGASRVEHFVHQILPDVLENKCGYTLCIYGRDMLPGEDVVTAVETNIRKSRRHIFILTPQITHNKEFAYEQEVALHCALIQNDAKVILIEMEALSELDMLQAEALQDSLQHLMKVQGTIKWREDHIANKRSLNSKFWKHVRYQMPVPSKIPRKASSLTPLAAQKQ
Numbers stand for hits; ! = repeats disagree. Shown is part of a subset that was picked to be rich in hits.

How did N[C@@H](Cc1c[nH]c2ccccc12)C(=O)O do in these assays?
ST2 IL33 inh: inactive

How did Cc1c(Cl)cccc1N1C(=O)CSC1c1ccc([N+](=O)[O-])cc1 (stereo not drawn) do in these assays?
ST2 IL33 inh: inactive

Results for CC(=O)Cc1nsc(NC(=O)c2ccc(C(C)(C)C)cc2)n1 ?
ST2 IL33 inh: inactive

What do the screens show for `Cc1cc2nc(Cc3cccc(F)c3)c(=O)n(C)c2cc1C`?
ST2 IL33 inh: inactive

How did Cc1ccc(N2NC(=O)/C(=C/c3ccc(Cl)c([N+](=O)[O-])c3)C2=O)cc1C do in these assays?
ST2 IL33 inh: inactive

What do the screens show for `COc1cc2c3c(c1)C(C)CC(C)(C)N3C(=O)C2=O` (stereo not drawn)?
ST2 IL33 inh: 40%

Results for N#C/C(=C\c1ccco1)c1nc(-c2ccc(Br)cc2)cs1 ?
ST2 IL33 inh: 32%

How did COc1ccc(CCNc2oc(COc3ccc(OC)cc3)nc2C#N)cc1 do in these assays?
ST2 IL33 inh: 36%

What do the screens show for `CC(C)CCNS(=O)(=O)c1ccc2c(c1)C(=O)c1cc(S(=O)(=O)NCCC(C)C)ccc1-2`?
ST2 IL33 inh: 36.0%

Results for O=C(Nc1cccc(F)c1)Nc1ccc2n(c1=O)C[C@H]1C[C@@H]2CN(C(=O)Cc2cccs2)C1 ?
ST2 IL33 inh: inactive

How did CCOc1cc(C2C3=C(Nc4c2c(=O)n(C)c(=O)n4C)c2ccccc2C3=O)ccc1O (stereo not drawn) do in these assays?
ST2 IL33 inh: inactive

How did Cn1c(=O)c2c(nc(NCCCO)n2Cc2cccc3ccccc23)n(C)c1=O do in these assays?
ST2 IL33 inh: inactive

Results for COc1ccc(-c2n[nH]c(C)c2Oc2ccccc2)c(O)c1 ?
ST2 IL33 inh: inactive

Results for CCC(C)Sc1oc(-c2ccco2)nc1S(=O)(=O)c1ccc(Br)cc1 (stereo not drawn) ?
ST2 IL33 inh: inactive

What do the screens show for `COc1ccc(C(CC(=O)N2CCN(c3cnccn3)CC2)c2ccccc2)cc1` (stereo not drawn)?
ST2 IL33 inh: inactive

Results for CC1CCCC(NC(=O)c2cc3cc4ccc(Cl)cc4nc3o2)C1C (stereo not drawn) ?
ST2 IL33 inh: 30%

How did CCCS(=O)(=O)N1CCC(C(=O)NC2CCCCC2)CC1 do in these assays?
ST2 IL33 inh: inactive

Results for Cc1cccc(C2c3[nH]c4ccccc4c3CCN2C(=O)CN2CCCCC2=O)c1 (stereo not drawn) ?
ST2 IL33 inh: inactive

What do the screens show for `Cn1c(=O)cc2c3c(c(Nc4ccccc4)ccc31)C(=O)c1ccccc1-2`?
ST2 IL33 inh: 40.0%

What do the screens show for `CC1(C)CC(=O)C2=C(C1)C(c1ccc(Br)c([N+](=O)[O-])c1)C1=C(O2)C(=O)CC(C)(C)C1`?
ST2 IL33 inh: inactive

Results for Cc1ccc2nc(-c3cc(N=Cc4cccc([N+](=O)[O-])c4)ccc3O)[nH]c2c1 ?
ST2 IL33 inh: 43%

Results for CCc1cc(N2CCNC(C(=O)O)C2)nc(N2CCOCC2)n1 (stereo not drawn) ?
ST2 IL33 inh: inactive

What do the screens show for `CC(=O)N(c1ccc(Cl)cc1)C1C=CS(=O)(=O)C1` (stereo not drawn)?
ST2 IL33 inh: inactive

What do the screens show for `O=C1N=c2ccc(Br)cc2=C1c1sc(Nc2cccc(C(F)(F)F)c2)nc1O`?
ST2 IL33 inh: inactive

Results for CCCN(CCC)S(=O)(=O)c1ccc(C(=O)Nc2nc(-c3ccccn3)cs2)cc1 ?
ST2 IL33 inh: inactive

How did O=S(=O)(c1cccc2nsnc12)N1CCC(n2c(Cc3ccccc3)nc3cccnc32)CC1 do in these assays?
ST2 IL33 inh: 97.0%

How did COc1cc([N+](=O)[O-])ccc1N do in these assays?
ST2 IL33 inh: inactive

Results for CC1=C(C(=O)OC2CCCCC2)C(c2ccccc2Cl)n2ncnc2N1 (stereo not drawn) ?
ST2 IL33 inh: inactive

What do the screens show for `O=C(NC1CCCN(CC2CCCCC2)C1)C1CCN(Cc2ccco2)CC1` (stereo not drawn)?
ST2 IL33 inh: inactive

Results for CC1SC2(CCCCC2)N(c2ccc(Cl)cc2)C1=O (stereo not drawn) ?
ST2 IL33 inh: inactive

Results for Cc1cc2cc(C(=O)NCc3noc(Cc4ccccc4)n3)ccc2o1 ?
ST2 IL33 inh: inactive

Results for Cc1ccc(NC2CCCN(C(=O)c3cc(=O)c4ccccc4o3)C2)cc1C (stereo not drawn) ?
ST2 IL33 inh: inactive

Results for Nc1nc(Oc2ccccc2F)c(Br)c(=O)[nH]1 ?
ST2 IL33 inh: inactive

How did O=C1NN(c2ccccc2)C(=O)/C1=C/c1ccccc1OCc1c(F)cccc1Cl do in these assays?
ST2 IL33 inh: 41%

How did O=C1CCc2cc(S(=O)(=O)N3CCc4ccccc4C3)ccc2N1 do in these assays?
ST2 IL33 inh: inactive

What do the screens show for `CN(C(=O)Cc1ccccc1)c1ccccc1`?
ST2 IL33 inh: 36.0%

How did CC(C)N(C)Cc1nnnn1CC(=O)N1CCN(c2cccc(C(F)(F)F)c2)CC1 do in these assays?
ST2 IL33 inh: inactive

What do the screens show for `Cc1ccc(C(=O)Nc2ccccc2C(=O)O)cc1`?
ST2 IL33 inh: inactive

Results for CC(=O)n1cc(/C=C2\N=C(c3ccc(Cl)cc3)OC2=O)c2cc(Br)ccc21 ?
ST2 IL33 inh: inactive

What do the screens show for `Cc1oc2ccc(OCc3ccccc3)cc2c1C(=O)OC(C)C`?
ST2 IL33 inh: inactive

Results for COc1cccc2ccc(C3C(=O)c4ccccc4C3=O)nc12 ?
ST2 IL33 inh: inactive

What do the screens show for `O=C(Nc1cccc([N+](=O)[O-])c1)C1(S(=O)(=O)c2ccc(Cl)cc2)CC1`?
ST2 IL33 inh: inactive

What do the screens show for `CC1CC(C)CN(CCCNC(=O)c2cc3cc4ccc(Cl)cc4nc3o2)C1` (stereo not drawn)?
ST2 IL33 inh: inactive

How did COc1ccc(CCN2CC(NCc3ccc4c(c3)CCO4)CC2=O)cc1 (stereo not drawn) do in these assays?
ST2 IL33 inh: inactive

Results for O=C(CN1C(=O)c2ccccc2C1=O)Nc1nc(-c2ccncc2)cs1 ?
ST2 IL33 inh: 36.0%

Results for CN1CCN(c2nc3c(c(=O)n(C)c(=O)n3C)n2Cc2ccc(Cl)c(Cl)c2)CC1 ?
ST2 IL33 inh: inactive

Results for c1cc(CCN2CCN(C3CCC4(CCNCC4)CC3)CC2)ccn1 ?
ST2 IL33 inh: inactive

What do the screens show for `Nc1nonc1-c1noc(COc2ccc(Cl)cc2)n1`?
ST2 IL33 inh: inactive

How did COc1ccc(OC)c(S(=O)(=O)Nc2nc3c(s2)C[C@]2(C)CCC([C@H](C)C(=O)N(C)Cc4ccccc4)[C@H](O)[C@H]2[C@@H]3C)c1 (stereo partly drawn) do in these assays?
ST2 IL33 inh: inactive

How did C=CCSC1=C(C#N)C(c2ccccc2C)C(C(=O)OCC)C(=O)N1 (stereo not drawn) do in these assays?
ST2 IL33 inh: inactive

What do the screens show for `O=c1c2ccccc2nc(/C=C/c2ccccc2)n1Cc1ccccc1`?
ST2 IL33 inh: inactive

What do the screens show for `COc1ccc(OCc2nc(C#N)c(NCCN3CCOCC3)o2)cc1`?
ST2 IL33 inh: inactive

What do the screens show for `CCn1c(CC2CCN(C/C=C/c3ccc(F)cc3)CC2)nn(C)c1=O`?
ST2 IL33 inh: inactive

How did O=C(c1ccc(-n2cnnc2)cc1Cl)N1CCCC2(CCNC2)C1 (stereo not drawn) do in these assays?
ST2 IL33 inh: inactive

How did CC(=O)N1CCCn2nc(C(=O)NCc3ccc4c(c3)CCCO4)cc2C1 do in these assays?
ST2 IL33 inh: inactive

What do the screens show for `Cc1c(C(=O)O)sc2nc(SC/C=C/c3ccccc3)[nH]c(=O)c12`?
ST2 IL33 inh: inactive

What do the screens show for `O=[N+]([O-])c1ccc(C2CNC(c3ccc4c(c3)OCO4)O2)cc1` (stereo not drawn)?
ST2 IL33 inh: inactive
